Drawing on PubChem BioAssay (EPA / NIEHS), this text covers outcome and AC50 for 4 compounds.

Each structure is given as a SMILES string. Active and inactive are the calls of the source. The calls were made as follows: active = hit-call score of the fitted dose curve at least 0.9, where 1 is the maximum; inactive = score below 0.9.

Holding throughout (settings): mRNA level, 48 h; actives raise or lower the signal
Read-out in experiment [1]: Apoptosis regulator Bcl-2 (Homo sapiens) (UniProt P10415)
As to the kind of experiment: LTEA_HepaRG_BCL2: Life Technologies and Expression Analysis (LTEA) Assay for Bcl-2 gene using HepaRG (AID 2283475). In outline:
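Plated human HepaRG cells are exposed to test chemicals for 48 h across eight concentrations from 100 uM downward in half-log steps (0.5% DMSO). BCL2 expression is then measured by qRT-PCR with housekeeping normalisation and fitted bidirectionally against vehicle.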

Read-out in experiment [2]: Bcl-2 (BID) gene, BID (gene 637)
Briefly: LTEA_HepaRG_BID: Life Technologies and Expression Analysis (LTEA) Assay for Bcl-2 (BID) gene using HepaRG (AID 2283476). Put shortly:
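Cells are plated, cultured 48 h, switched to serum-free induction medium, then dosed 48 h (100 uM top, half-log steps, 0.5% DMSO). RNA is isolated and BID expression read by qRT-PCR.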

Read-out in another experiment: Caspase-3 (Homo sapiens) (UniProt P42574)
As to the kind of experiment: LTEA_HepaRG_CASP3: Life Technologies and Expression Analysis (LTEA) Assay for cysteine-aspartic acid protease (CASP3) using HepaRG (AID 2283477). Put shortly:
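In HepaRG liver cells dosed for 48 h at up to 100 uM (eight-point, duplicate), CASP3 expression changes are scored by qRT-PCR. Activity is fitted in both directions with 0.5% DMSO as baseline.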

Read-out in experiment [3]: Cytochrome P450 (CYP1A2), CYP1A2 (gene 1544)
Briefly: LTEA_HepaRG_CYP1A2: Life Technologies and Expression Analysis (LTEA) Assay for Cytochrome P450 (CYP1A2) using HepaRG (AID 2283479). Put shortly: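 Assesses CYP1A2 mRNA in human HepaRG liver cells after 48 h chemical exposure at up to 100 uM. Values come from qRT-PCR with bidirectional curve fitting relative to DMSO.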

Read-out in experiment [4]: Cytochrome P450 (CYP2B6), CYP2B6 (gene 1555)
Briefly: LTEA_HepaRG_CYP2B6: Life Technologies and Expression Analysis (LTEA) Assay for Cytochrome P450 (CYP2B6) using HepaRG (AID 2283481). In outline: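 Using 48 h treatment of HepaRG cells in serum-free induction medium, concentrations spanned half-log steps from 100 uM in 0.5% DMSO vehicle. CYP2B6 mRNA induction or loss is scored by qRT-PCR against DMSO.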

Read-out in experiment [5]: Cytochrome P450 2C19 (Homo sapiens) (UniProt P33261)
Briefly: LTEA_HepaRG_CYP2C19: Life Technologies and Expression Analysis (LTEA) Assay for CYP2C19 using HepaRG (AID 2283482). Put shortly: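 Human HepaRG liver cells received test chemicals for 48 h (highest 100 uM, half-log dilutions in 0.5% DMSO). CYP2C19 mRNA induction or loss is read by multiplexed qRT-PCR and fitted in both directions versus vehicle.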

Read-out in a further experiment: CYP2C8 (gene 1558)
Briefly: LTEA_HepaRG_CYP2C8: Life Technologies and Expression Analysis (LTEA) Assay for CYP2C8 using HepaRG (AID 2283483). Put shortly:
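HepaRG (human liver line), 48 h chemical exposure, 8-pt half-log series from 100 uM, 0.5% DMSO vehicle. Readout: CYP2C8 transcript by qRT-PCR, housekeeping-normalized. Bidirectional fit vs DMSO baseline.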

Read-out in a further experiment: CYP2C9 (gene 1559)
As to the kind of experiment: LTEA_HepaRG_CYP2C9: Life Technologies and Expression Analysis (LTEA) Assay for CYP2C9 using HepaRG (AID 2283484). Put shortly: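 HepaRG, 48 h dosing, 8-pt half-log series, top 100 uM, 0.5% DMSO vehicle. Read-out: CYP2C9 transcript by TaqMan qRT-PCR, housekeeping-normalized (ACTB/GAPDH/POLR2A). Gain or loss fitted vs DMSO baseline.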

Read-out in a further experiment: CYP4A11 (gene 1579)
As to the kind of experiment: LTEA_HepaRG_CYP4A11: Life Technologies and Expression Analysis (LTEA) Assay for CYP4A11 using HepaRG (AID 2283486). Put shortly:
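Readout is CYP4A11 mRNA induction or suppression (qRT-PCR, ACTB/GAPDH/POLR2A normalization) in human HepaRG cells after 48 h chemical treatment, concentrations to 100 uM in 0.5% DMSO, fitted bidirectionally against vehicle.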

Read-out in experiment [6]: Cytochrome P450 3A4 (Homo sapiens) (UniProt P08684)
Briefly: LTEA_HepaRG_CYP3A4: Life Technologies and Expression Analysis (LTEA) Assay for CYP3A4 using HepaRG (AID 2283487). In outline: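 HepaRG, 48 h exposure, 8-pt CRC from 100 uM (half-log), 0.5% DMSO, duplicates; serum-free induction medium. Readout: CYP3A4 mRNA, qRT-PCR, ACTB/GAPDH/POLR2A normalization. Bidirectional fit vs DMSO.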

Read-out in experiment [7]: DNA damage-inducible transcript 3 (DDIT3), DDIT3 (gene 1649)
Briefly: LTEA_HepaRG_DDIT3: Life Technologies and Expression Analysis (LTEA) Assay for DNA damage-inducible transcript 3 (DDIT3) using HepaRG (AID 2283488). Put shortly:
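Cells are human HepaRG liver cells treated for 48 h with eight half-log concentrations up to 100 uM in 0.5% DMSO. Transcript levels come from qRT-PCR normalized to three housekeeping genes, with activity fitted in both directions relative to vehicle.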

Read-out in experiment [8]: Pro-epidermal growth factor (Homo sapiens) (UniProt P01133)
Briefly: LTEA_HepaRG_EGF: Life Technologies and Expression Analysis (LTEA) Assay for Epidermal growth factor (EGF) using HepaRG (AID 2283489). In outline: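 EGF expression changes in human HepaRG cells are scored by bidirectional fitting relative to 0.5% DMSO controls. Chemicals are tested at eight half-log concentrations up to 100 uM for 48 h in serum-free induction medium.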

Read-out in experiment [9]: Early growth response protein 1 (EGR1) transcription factor, EGR1 (gene 1958)
Briefly: LTEA_HepaRG_EGR1: Life Technologies and Expression Analysis (LTEA) Assay for Early growth response protein 1 (EGR1) transcription factor using HepaRG (AID 2283490). Put shortly: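 HepaRG, 48 h exposure, 8-pt half-log series from 100 uM, 0.5% DMSO vehicle; EGR1 transcript by TaqMan qRT-PCR (Fluidigm array), housekeeping-normalized; bidirectional fit relative to DMSO baseline.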

Read-out in experiment [10]: Ezrin (EZR), EZR (gene 7430)
Briefly: LTEA_HepaRG_EZR: Life Technologies and Expression Analysis (LTEA) Assay for Ezrin (EZR) using HepaRG (AID 2283491). Put shortly:
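Read-out is EZR transcript level by qRT-PCR, normalized to three housekeeping genes and fitted bidirectionally against the DMSO control. Human HepaRG cells received test chemicals for 48 h at eight half-log concentrations up to 100 uM in 0.5% DMSO.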

Read-out in a further experiment: CYP3A5 (gene 1577)
As to the kind of experiment: LTEA_HepaRG_CYP3A5: Life Technologies and Expression Analysis (LTEA) Assay for CYP3A5 using HepaRG (AID 2283493). Put shortly: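 Human HepaRG hepatic cells receive 48 h chemical treatment at eight concentrations (half-log steps from 100 uM) in 0.5% DMSO. Expression of CYP3A5 is quantified by Fluidigm qRT-PCR and normalized to three reference genes.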

Read-out in experiment [11]: Fatty Acid-Binding Protein 1 (FABP1), FABP1 (gene 2168)
As to the kind of experiment: LTEA_HepaRG_FABP1: Life Technologies and Expression Analysis (LTEA) Assay for Fatty Acid-Binding Protein 1 (FABP1) using HepaRG (AID 2283494). In outline: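 qRT-PCR readout of FABP1 transcript (normalized to three housekeeping genes) after 48 h chemical exposure of HepaRG cells; eight concentrations, half-log steps, max 100 uM, 0.5% DMSO vehicle; gain or loss fitted relative to DMSO baseline.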

Read-out in experiment [12]: cysteine-aspartic acid protease (CASP8), CASP8 (gene 841)
Briefly: LTEA_HepaRG_CASP8: Life Technologies and Expression Analysis (LTEA) Assay for cysteine-aspartic acid protease (CASP8) using HepaRG (AID 2283480). In outline: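 qRT-PCR readout of CASP8 mRNA, normalized to three housekeeping genes, after 48 h chemical exposure of HepaRG cells; 8-point half-log series, top 100 uM, 0.5% DMSO vehicle. Bidirectional curve fitting against DMSO baseline.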

Read-out in another experiment: CYP2E1 (gene 1571)
As to the kind of experiment: LTEA_HepaRG_CYP2E1: Life Technologies and Expression Analysis (LTEA) Assay for CYP2E1 using HepaRG (AID 2283485). Put shortly: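 Readout is qRT-PCR of CYP2E1 mRNA, normalized to three housekeeping genes and fitted bidirectionally against 0.5% DMSO. HepaRG cells were dosed 48 h at eight concentrations, highest 100 uM with half-log dilutions.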

Sequence of Cytochrome P450 2C19 (Homo sapiens) (P33261 whole entry, looked up): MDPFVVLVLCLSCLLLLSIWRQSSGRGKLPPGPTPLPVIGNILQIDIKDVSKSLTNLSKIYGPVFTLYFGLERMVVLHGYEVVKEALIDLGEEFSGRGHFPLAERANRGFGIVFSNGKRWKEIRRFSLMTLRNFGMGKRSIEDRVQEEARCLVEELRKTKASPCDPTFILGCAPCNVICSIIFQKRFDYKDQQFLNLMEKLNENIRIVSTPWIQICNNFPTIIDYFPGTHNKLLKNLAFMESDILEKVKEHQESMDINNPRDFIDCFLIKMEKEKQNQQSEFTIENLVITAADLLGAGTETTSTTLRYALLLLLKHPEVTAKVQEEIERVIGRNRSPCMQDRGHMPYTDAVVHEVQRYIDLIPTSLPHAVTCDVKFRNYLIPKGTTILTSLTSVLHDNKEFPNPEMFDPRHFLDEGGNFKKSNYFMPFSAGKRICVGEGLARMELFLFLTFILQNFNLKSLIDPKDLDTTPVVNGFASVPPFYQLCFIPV
Sequence of Apoptosis regulator Bcl-2 (Homo sapiens) (P10415 whole entry, looked up): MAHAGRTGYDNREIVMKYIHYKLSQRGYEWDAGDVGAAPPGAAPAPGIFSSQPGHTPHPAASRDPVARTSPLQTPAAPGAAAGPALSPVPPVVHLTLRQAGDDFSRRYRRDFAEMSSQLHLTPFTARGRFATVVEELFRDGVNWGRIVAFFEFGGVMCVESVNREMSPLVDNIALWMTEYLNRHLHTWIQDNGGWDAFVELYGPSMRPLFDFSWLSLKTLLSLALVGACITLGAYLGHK
Sequence of Caspase-3 (Homo sapiens) (P42574 whole entry, looked up): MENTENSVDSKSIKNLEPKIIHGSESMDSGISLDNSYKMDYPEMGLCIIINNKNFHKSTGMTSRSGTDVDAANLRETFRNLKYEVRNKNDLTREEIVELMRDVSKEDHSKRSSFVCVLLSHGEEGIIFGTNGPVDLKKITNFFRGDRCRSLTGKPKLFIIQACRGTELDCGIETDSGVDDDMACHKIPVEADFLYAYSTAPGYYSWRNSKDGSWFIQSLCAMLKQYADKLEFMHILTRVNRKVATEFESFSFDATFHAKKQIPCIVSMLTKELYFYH
Sequence of Cytochrome P450 3A4 (Homo sapiens) (P08684 whole entry, looked up): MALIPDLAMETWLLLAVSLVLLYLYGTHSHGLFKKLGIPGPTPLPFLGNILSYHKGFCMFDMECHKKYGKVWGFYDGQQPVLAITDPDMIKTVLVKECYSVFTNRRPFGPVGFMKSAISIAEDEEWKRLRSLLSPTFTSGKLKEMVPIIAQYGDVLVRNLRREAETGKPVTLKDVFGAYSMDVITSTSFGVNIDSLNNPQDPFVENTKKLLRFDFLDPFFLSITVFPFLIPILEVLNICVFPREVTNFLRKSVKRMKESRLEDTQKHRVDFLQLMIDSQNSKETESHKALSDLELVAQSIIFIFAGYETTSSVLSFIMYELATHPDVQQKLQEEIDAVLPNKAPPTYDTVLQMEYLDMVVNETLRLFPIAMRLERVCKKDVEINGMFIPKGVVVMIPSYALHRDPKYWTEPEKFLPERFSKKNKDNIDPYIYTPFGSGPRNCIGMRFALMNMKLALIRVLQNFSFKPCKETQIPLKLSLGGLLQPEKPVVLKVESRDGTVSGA

The AC50 is the concentration giving half of the maximal activity seen. On to `O=C(O)c1ccccc1-n1cc(C(=O)O)c(=O)c2cc(Nc3c(F)cc(F)cc3Cl)c(Cl)cc21`, for which the call (in experiment [1]; with Caspase-3 (Homo sapiens); in [3]; with CYP2C9 (gene 1559); with CYP4A11 (gene 1579); in experiment [7]) was inactive. Besides, the outcome (in experiment [8]; in experiment [9]; in experiment [10]; in the experiment with CYP3A5 (gene 1577); in experiment [11]) was inactive. In addition, the AC50 in experiment [2] is 0.01 µM (active); in experiment [4] it was 11.2 µM (active); in [5], 5.7 µM (active); with CYP2C8 (gene 1558), 7.91 µM (active); in experiment [6], 3.09 µM (active).

In the case of `CO[C@H]1/C=C/O[C@@]2(C)Oc3c(C)c(O)c4c(O)c(c(/C=N/N5CCN(C)CC5)c(O)c4c3C2=O)NC(=O)/C(C)=C\C=C\[C@H](C)[C@H](O)[C@@H](C)[C@@H](O)[C@@H](C)[C@H](OC(C)=O)[C@@H]1C`, the outcome (in [1]; in experiment [2]; in the experiment with Caspase-3 (Homo sapiens); in [12]; in experiment [7]; in experiment [8]) was inactive. Moreover, the outcome in experiment [9] and in experiment [10] was inactive. Also, the AC50 in experiment [3] was 0.563 µM (active); in experiment [4], 0.359 µM (active); in experiment [5], 0.427 µM (active); with CYP2C8 (gene 1558), 0.232 µM (active); in the experiment with CYP4A11 (gene 1579), 0.593 µM (active); in experiment [11] it was 0.486 µM (active).

Regarding `CN(C)C(=O)C1(N2CCCCC2)CCN(CC[C@@]2(c3ccc(Cl)c(Cl)c3)CN(C(=O)c3ccccc3)CCO2)CC1`, the AC50 in experiment [1] was 22.6 µM (active); in experiment [3] it was 24.2 µM (active); in experiment [4], 27.8 µM (active); in experiment [5] it was 23.9 µM (active); in the experiment with CYP2C8 (gene 1558), 28 µM (active); with CYP2C9 (gene 1559), 21.9 µM (active). In addition, the AC50 was 14.9 µM (active) with CYP4A11 (gene 1579); 25.7 µM (active) in experiment [6]; 17.5 µM (active) in experiment [7]; 25.3 µM (active) in experiment [8]; 53.1 µM (active) in [9]; 60.6 µM (active) in [10]. In experiment [11], the AC50 is 17 µM (active). The outcome (in [2]; with Caspase-3 (Homo sapiens); in [12]; with CYP3A5 (gene 1577)) was inactive.

Regarding `O=C(Nc1ccc(Cl)cc1)Nc1ccc(Cl)c(Cl)c1`, the AC50 was 11.9 µM (active) in experiment [1]; 13.3 µM (active) with Caspase-3 (Homo sapiens); 11.8 µM (active) in experiment [3]; 19.2 µM (active) in [4]; 22.6 µM (active) in experiment [5]; 87.1 µM (active) with CYP2C8 (gene 1558). Moreover, the AC50 was 16.9 µM (active) with CYP2C9 (gene 1559); 15.8 µM (active) in the experiment with CYP2E1 (gene 1571); 28.7 µM (active) with CYP4A11 (gene 1579); 26.6 µM (active) in experiment [7]; 50 µM (active) in experiment [8]; 12.6 µM (active) in experiment [9]. Besides, the AC50 in experiment [11] was 16.7 µM (active). In addition, the outcome (in experiment [2]; in experiment [12]; in [10]; with CYP3A5 (gene 1577)) was inactive.
